Measured values taken from ChEMBL document CHEMBL3988442, “University of Dundee, Small-Polar-MMV Screening Library” (2021).

Key:
[1] = biological target: T1, Aspartate--tRNA(Asp/Asn) ligase (Mycobacterium tuberculosis (strain ATCC 25618 / H37Rv)) (UniProt P9WFW3); assay: Assay for Asp RNA synthetase-1 from Mycobacterium tuberculosis; assay type: functional; set-up: scale not given: direction of the effect not stated beside the values; details: 30 µM; also: in the data most compounds retested in dose-response had high values
T1 sequence (whole entry): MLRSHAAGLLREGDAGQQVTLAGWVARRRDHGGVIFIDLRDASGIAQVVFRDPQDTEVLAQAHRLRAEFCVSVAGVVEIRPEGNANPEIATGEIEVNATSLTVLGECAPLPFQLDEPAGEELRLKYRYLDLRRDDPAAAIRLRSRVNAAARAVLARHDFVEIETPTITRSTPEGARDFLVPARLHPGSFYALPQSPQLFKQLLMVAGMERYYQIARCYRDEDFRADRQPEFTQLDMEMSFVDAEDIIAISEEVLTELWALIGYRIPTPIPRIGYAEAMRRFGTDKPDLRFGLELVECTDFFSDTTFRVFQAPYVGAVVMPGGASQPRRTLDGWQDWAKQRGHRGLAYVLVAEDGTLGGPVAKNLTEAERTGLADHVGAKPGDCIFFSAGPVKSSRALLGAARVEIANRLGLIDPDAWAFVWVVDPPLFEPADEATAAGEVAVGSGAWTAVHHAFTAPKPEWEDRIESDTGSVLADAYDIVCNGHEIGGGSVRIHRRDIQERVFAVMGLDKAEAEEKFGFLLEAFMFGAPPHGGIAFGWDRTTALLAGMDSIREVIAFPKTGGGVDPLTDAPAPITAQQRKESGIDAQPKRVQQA

[2] = biological target: Shiga toxin 2 (Escherichia coli O157:H7) (UniProt P09385+P09386); assay: E. coli 0.157:H7 Shiga Toxin SOP - stx2 screening assay; assay type: functional; set-up: scale not given: direction of the effect not stated beside the values; details: 30 µM

Structure (SMILES) | Percent Effect [1] [%] | Percent Effect [2] [%]
Cc1nc(C2(NCC(=O)NCCc3cccs3)CCCC2)no1 | -3.06 | 8.44
COc1ccc(CN2CCN(C(C)c3nc(C4CC4)no3)CC2)cc1 (stereo unspecified) | -3.61 | 0.241
Cc1nc(COC[C@]23COC[C@H]2CN(Cc2ccoc2)C3)cs1 | -0.55 | 4.86
CCCc1nnsc1C(=O)NCC1CCN(c2ccccn2)CC1 | -7.59 | -0.668
COc1ccccc1C1CNC(=O)c2nc(-c3cnn(C)c3)[nH]c2C1 (stereo unspecified) | 1.33 | -58
CC1CN(C)c2ccccc2CN1C(=O)c1ccc[nH]1 (stereo unspecified) | 4.95 | -9.14
CCCNC(=O)CSc1nnc2[nH]c(=O)cc(CC)n12 | -6.58 | -11.3
CCc1ncnc2c1CCN(Cc1ccc(OC)cc1)CC2 | -0.259 | -28
COCC(=O)N1CCC(c2nccnc2Oc2cccnc2C)CC1 | 3.02 | 6.27
CCNC(=O)[C@@H]1C[C@H](NC(=O)Cc2ccsc2)CN1Cc1ccc(C)o1 | -0.518 | 18.7
CN(C)C(=O)CC1CC2(CCN(c3ncccn3)CC2)c2ccccc21 (stereo unspecified) | 2.97 | -6.02
O=C(NS(=O)(=O)c1ccc2c(c1)OCCO2)c1ccc(Br)cc1F | 1.56 | 8.44
Cc1ccc(-c2nc(CCNC(=O)CCN3CCOC3=O)co2)cc1 | -1.93 | -45.5
O=C(CCc1cccs1)N1CCC(N2CCNC2=O)CC1 | -2.08 | -4.13
Cc1cnn(CCNCC(=O)NCc2ccccc2)c1 | 1.29 | 10.2
CC(C)c1cc(N2CCN(c3ccc(O)cc3)CC2)n2nccc2n1 | -1.38 | 15
O=C(CC1CCCC1)N1CCCC1c1nc(O)cc(-c2ccccn2)n1 (stereo unspecified) | -2.84 | -10.1
COc1cc(CNC2CCc3nc(C)nn3C2)cc2c1OCCO2 (stereo unspecified) | -2.19 | -2.67
CCN(Cc1cccc(Cl)c1)Cn1nc(C)c2c(C)onc2c1=O | -2.62 | 21.7
CNc1oc(-c2cc(S(=O)(=O)N3CCCCCC3)c(C)o2)nc1C#N | 2.56 | -18.8
COCCc1noc(CNCC2CCCN2c2cccnn2)n1 (stereo unspecified) | 4.93 | -3.58
COCC1CN(S(C)(=O)=O)Cc2ncn(CC3CC3)c21 (stereo unspecified) | -3.82 | -1.74
CN(C)CC1CN(Cc2csc(C3CCCC3)n2)CCO1 (stereo unspecified) | 1.38 | 14.5
CCc1nnc2n1CCN(C(=O)c1cnc3ccccc3n1)C2 | -4.57 | 0.361
COc1cc(NC(=O)c2ccccc2F)c(C(=O)N(C)C)cc1OC | 8.8 | -68.8
CC(NC(=O)NCCCN(C)S(C)(=O)=O)c1cccc(Cl)c1 (stereo unspecified) | 1.12 | -9.29

Structure (SMILES) | Percent Effect [1] [%] | Percent Effect [2] [%]
CCCS(=O)(=O)N1CCN(c2cc(-n3nc(C)cc3C)nc(C)n2)CC1 | -3.15 | -4.71
Cc1cc(F)c(S(=O)(=O)NCCCN2CCC(O)CC2)cc1F | 11.3 | -69.6
COc1ccc(C(CO)NC(=O)Nc2cccnc2)cc1 (stereo unspecified) | -1.35 | -19.2
Cc1cc(C)n(C2CCCN(C(=O)C3=NN(C)C(=O)CC3)C2)n1 (stereo unspecified) | 0.706 | 17.2
COc1ncc(C2(O)CCN(Cc3cccs3)CC2)c(OC)n1 | -0.868 | -24.4
Cc1cccc(CN2CC3(CCNCC3)OCC2=O)n1 | 5.56 | 5.99
CC(=O)c1c(F)cccc1N1CCC(CS(N)(=O)=O)CC1 | -3.49 | -2.68
COc1ncccc1NC(=O)N(Cc1ccc(C)o1)C1CC1 | -0.455 | 12.1
CN(Cc1nccs1)c1nc(-c2ccccn2)nc2c1CCNCC2 | 2.26 | -12.4
O=C(NCCCN1CCOCC1)c1cc(-c2ccco2)[nH]n1 | -0.98 | -21.1
CCCC(=O)N1CC[C@@H]2[C@H](CC1)N(Cc1cccnc1)CCS2(=O)=O | -0.493 | -7.37
COc1ccc(CC(=O)NC2(C)CCS(=O)(=O)C2)cc1F (stereo unspecified) | 4.95 | -19.1
CN(CCCNC(=O)N1CCCC1c1ccsc1)c1ccccn1 (stereo unspecified) | -3.28 | -79.8
Cc1ccc(C(=O)N2CCCC(NC(=O)C(C)C)C2)c(O)c1 (stereo unspecified) | 7 | 7.56
CCN1CCN(C2CCN(Cc3nc(-c4ccoc4)no3)CC2)C1=O | 1.49 | 22.7
Fc1cnc(N2C[C@H]3CCC[C@@]3(COc3ccccn3)C2)nc1 | 0.435 | 2.51
Cc1cncc(C(=O)N2CCC(Cn3cc(-c4ccsc4)nn3)CC2)c1 | -0.792 | -26.5
Cn1ccc(C(=O)N2CCCC(n3cncn3)C2)cc1=O (stereo unspecified) | -4.15 | -5.76
CN1CCN(C(=O)Cc2cccc(F)c2)Cc2cccnc21 | -2.05 | -29.8
CC(=O)N1CCC2(CC1)COCCN2Cc1ccc(F)cc1 | -4.11 | -2.06
CN1CCN(C(=O)c2ccc(=O)n(C)c2)Cc2ccccc21 | -5.51 | -29.2
Cc1cc(F)ccc1S(=O)(=O)NCc1cccc(C(=O)N2CCCC2)c1 | -1.3 | 30.6
COCCN1CCN(Cc2ccc(F)c(C)c2)[C@H]2CS(=O)(=O)C[C@H]21 | -3.12 | -5.44
O=C1CC(NCc2ccncc2)CN1Cc1cccc(F)c1 (stereo unspecified) | 2.73 | -1.08
COc1ccc2nnc(CCCC(=O)NCc3cccn3C)n2n1 | -1.89 | -44.7
CCc1sc(-c2nnc(CNCCn3cc(C)cn3)o2)cc1C | 2.52 | -107

Structure (SMILES) | Percent Effect [1] [%] | Percent Effect [2] [%]
O=C(Cn1cnc(NC(=O)CC2CCCC2)n1)NCc1ccccc1 | -1.37 | 12.3
CC(NC(=O)N1CCN(CCc2ccccc2)CC1)c1nncn1C (stereo unspecified) | -7.6 | -13.8
CC(=O)N(Cc1noc(C2CC2)n1)C1CCN(Cc2cccnc2)C1 (stereo unspecified) | -2.42 | 12.6
O=C(c1cccc(S(=O)(=O)NCCCc2ncc[nH]2)c1)N1CCOCC1 | 8.25 | -13.2
NC(=O)c1ccc(CN2CCCC(N3CCCC3)C2)cc1 (stereo unspecified) | -1.17 | -4.76
CN(CC(=O)N1CCCN(Cc2cscn2)CC1)c1cnccn1 | -1.02 | -25.9
Cc1ccc(C2CCCN2Cc2nc3c(cnn3C)c(=O)[nH]2)cc1C (stereo unspecified) | -1.66 | -9.34
CCN1CCC2(C=C(C(=O)NC3CC3)c3ccccc32)CC1 | -0.796 | 1.55
CC(C)c1nc(CN(C)C2CCN(Cc3nc(C4CC4)no3)C2)no1 (stereo unspecified) | 5.06 | -26.4
CC(COc1ccc(F)cc1F)NC(=O)NCCN1CCOCC1 (stereo unspecified) | -1.71 | -3.82
CC(O)CN1CCC(CNCc2ccccc2OC(F)(F)F)CC1 (stereo unspecified) | -1.43 | 5.19
CCN1C(=O)CCCC12CCCN(C(=O)c1cnccn1)C2 (stereo unspecified) | 0.865 | -10.9
O=C(c1ccsc1)N1CC[C@H]2C[C@@H](c3nnc(C4CC4)o3)O[C@@H]2C1 | 0.51 | -18.9
Cc1cnn(CC2CCCN2C(=O)c2cc3c(F)cccc3[nH]2)c1 (stereo unspecified) | 4.86 | -37.3
O=C(NCC(=O)N1CCc2ccccc2C1)c1ccoc1 | 1.62 | -10.2
CCN1CC2(CC1=O)CN(C(=O)c1ccco1)CCN(C(=O)N(C)C)C2 (stereo unspecified) | 0.684 | -12.4
O=C(NCc1ccc(OCC2CC2)nc1)c1c(F)cccc1F | -0.03 | 0.72
COCCN1CCN(Cc2cccc(C(=O)N(C)C)c2)CC1C (stereo unspecified) | 1.34 | -34.7
O=C(CC1CCCC1)NCCn1ccc(-c2ccccn2)n1 | -4.3 | -5.4
CC(C)[C@H](NC(=O)NC1CCS(=O)(=O)C1)C(=O)NCc1ccccc1Cl (stereo partly specified) | 0.145 | -30
Cc1n[nH]c(C2CN(C(=O)CCc3ccsc3)CCO2)n1 (stereo unspecified) | 3.08 | -2.19
CN(C)C(=O)c1ccc2c(c1)N(C)C(CC(=O)NC(C)(C)CO)CO2 (stereo unspecified) | 1.87 | -25.6
COc1ccc(-n2ncc(C(=O)NCC3COC(C)(C)O3)c2N)cc1 (stereo unspecified) | -2.49 | 7.2
Cc1ccc(C(=O)Nc2cn[nH]c2)cn1 | 1.01 | 15.1
CC(C)[C@H](NC(=O)NC1CCS(=O)(=O)C1)C(=O)NCc1cccnc1 (stereo partly specified) | -2.09 | -28.7
CCOCC(=O)N1CCC(Oc2ccc(Cl)cn2)CC1 | -2.08 | -2.19

Structure (SMILES) | Percent Effect [1] [%] | Percent Effect [2] [%]
Cc1nc([C@@H]2C[C@@H]3CCN(C(=O)Cc4ccsc4)C[C@H]3O2)no1 | -2.49 | 2.89
CC(=O)NCc1ccc(C(=O)N2CCCC2c2cnn(C)c2)o1 (stereo unspecified) | 1.21 | 21.1
c1cncc(-c2nccc(CN3CCCC3)n2)c1 | 2.87 | -20.7
CC1CCCCN1CCNC(=O)c1ccn(-c2ccc(F)cc2)n1 (stereo unspecified) | 3.98 | -12.3
N#Cc1cccnc1NCCNC(=O)N1CCCC(C(F)(F)F)C1 (stereo unspecified) | -0.524 | -17.9
COc1ncccc1CNC(=O)NC1CCOc2ccccc21 (stereo unspecified) | -1.92 | -19.2
CC(C)(C)NC(=O)C1CSCN1S(=O)(=O)c1ccc(F)cc1 (stereo unspecified) | 5.02 | 1.58
O=C(NCc1cc[nH]n1)N(CCCO)C1CCc2ccccc21 (stereo unspecified) | 1.93 | 0.536
NC(=O)c1ccc2c(c1)nc1n2CCN(Cc2ccco2)C1 | 6.41 | -31.5
CCOC(=O)CCNC(=O)N1CCN(c2nc3ccccc3n2C)CC1 | -4.71 | -68.4
COc1c(CNCc2ccc(C(=O)NC3CC3)cc2)c(C)nn1C | -3.68 | -14.2
O=C(c1cccs1)N1CCC(Cn2nc(-c3ccco3)ccc2=O)CC1 | -3.23 | 5.24
Cc1ccc(CC(=O)N2CCCCC2c2nc(C)cs2)cn1 (stereo unspecified) | -2.2 | 1.25
CC(O)CN(CC(=O)NC(=O)NC1CC1)c1ccccc1 (stereo unspecified) | -1.82 | 4.59
CC(C)Oc1cccc(CNC(=O)NC(C)(C(=O)O)c2ccco2)c1 (stereo unspecified) | 1.32 | 25.1
CCn1c(Cn2cncn2)nnc1C1CCN(Cc2ccc(C)o2)CC1 | -3.48 | 18.7
Cc1cccc2c1cnn2CCCNC(=O)C(C)C | 11.8 | -9.88
CC(C)CC(CNC(=O)NCc1cc[nH]n1)N1CCOCC1 (stereo unspecified) | -6.68 | -30.7
Cc1noc([C@H]2C[C@H]3OCC[C@H]3N(S(=O)(=O)C3CC3)C2)n1 | 0.456 | 19.9
COc1ccc(OCCNCCn2cccn2)cc1 | 1.29 | -27.4
CCS(=O)(=O)CC(=O)NC(c1ccc(F)cc1)C1CCCC1 (stereo unspecified) | -3.77 | -1.68
COCCN(C)C[C@@H]1CCC[C@@H]2CN(c3cc(OC)ncn3)C[C@@H]21 | 1.66 | 2.29
COc1ccc2c(c1)CCCN2Cc1nc2c(cnn2C)c(=O)[nH]1 | -4.23 | -5.78
Cc1nc(C2CCCN2C(=O)c2cnns2)no1 (stereo unspecified) | -4.19 | 27.5
Cc1cc(C)n(C2CN(CC(O)COc3ccc(F)cc3)C2)n1 (stereo unspecified) | -0.121 | 19.1
